3T3 cytotox: kills NIH 3T3 cells | NIH 3T3 viability, CellTiter-Glo ATP luminescence, 48-72 h | 94,000 compounds, 4.3% hits | Potency, µM (series often up to 96.7 µM), without a hit: at the top dose activity change, negative = cytotoxicity, most hits filed as inhibitors; also: potency is read from the fitted curve at half-maximal effect; % is scaled to controls: 0 for no effect and ±100 for the full control effect; nearly all actives have a fitted effect of over 55% in size
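Cytotoxicity was measured by CellTiter-Glo ATP luminescence after 48 or 72 h compound exposure at 37 °C. Mouse NIH 3T3 fibroblasts were seeded at 400 cells/well and dosed by 23 nL pin transfer.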
SNCA viab count: counter-screen for SNCA expression inhibitors: cell viability | Potency, µM (titrated, usually from 57.1 µM), inactives show at the top dose activity change, negative = cytotoxicity, hits mostly cytotoxic | AID 1671193 | 150,000 compounds, 0.12% hits | HEK-293-SNCA-luc viability, GF-AFC fluorescence, 24 h;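 also: potency is read from the fitted curve at half-maximal effect; 0% = DMSO-treated cells and -100% = medium-only wells without cells; nearly all actives have a fitted effect of over 30% in size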
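HEK-293-SNCA-luc cells (1500/well) plated 24 h, then exposed 24 h to a dilution series; GF-AFC added 30 min at 37C, fluorescence 405/540 nm; normalised to medium-only and DMSO wells, Hill fit.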
SNCA expr inhib: SNCA gene expression inhibition; HEK-293 SNCA-luciferase knock-in, luminescence, 24 h; Potency, µM (highest dose often 57.2 µM), for inactives: at the top dose activity change, negative = inhibition, most hits filed as inhibitors; 140,000 compounds, 0.17% hits;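 also: potency is read from the fitted curve at half-maximal effect; plate controls were DMSO cells for no effect and cell-free wells for full effect; nearly all actives have a fitted effect of over 45% in size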
HEK293 tox: kills HEK 293 cells | HEK 293 viability, ATP luminescence (CellTiter-Glo), 48-72 h | Potency, µM (doses to about 115 µM), inactives show at the top dose activity change, negative = cytotoxicity, hits mostly inhibitors | 94,000 compounds, 6.6% hits | AID 1345083; also: potency is read from the fitted curve at half-maximal effect; % is scaled to controls: 0 for no effect and ±100 for the full control effect; nearly all actives have a fitted effect of over 60% in size
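CellTiter-Glo luminescence (cellular ATP) was read after 48 or 72 hr of compound exposure at 37 degree Celsius. Cells were HEK 293 plated at 250 cells/well.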
IP6K1 inh: blocks human inositol hexakisphosphate kinase 1; IP6K1 kinase, ADP-Glo luminescence, 2 h; stronger effect = lower value; activity change, % (series mostly up to about 58 µM); 140,000 compounds, 0.81% hits; AID 1645851; in the data active = activity change below about -25%; also: % is scaled to controls: 0 for no effect and ±100 for the full control effect
Target sequence (Q92551 whole entry, looked up): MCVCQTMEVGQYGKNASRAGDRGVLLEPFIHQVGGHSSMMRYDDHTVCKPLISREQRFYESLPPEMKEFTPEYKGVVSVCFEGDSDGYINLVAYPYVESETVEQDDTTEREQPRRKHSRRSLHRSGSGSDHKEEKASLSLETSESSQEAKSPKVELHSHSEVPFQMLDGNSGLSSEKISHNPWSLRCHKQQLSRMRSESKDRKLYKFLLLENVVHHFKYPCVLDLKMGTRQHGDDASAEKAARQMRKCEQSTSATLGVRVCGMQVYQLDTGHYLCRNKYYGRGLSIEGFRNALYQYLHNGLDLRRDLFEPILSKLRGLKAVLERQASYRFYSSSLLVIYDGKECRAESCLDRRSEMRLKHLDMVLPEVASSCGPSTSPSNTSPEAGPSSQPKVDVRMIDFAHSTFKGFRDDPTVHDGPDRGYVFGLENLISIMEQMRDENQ
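ADP-Glo luminescence measures ADP made by human IP6K1 during a 2 h RT reaction with ATP/IP6 (mix at 1.3 mM/130 uM); top library doses 57.5 and 19.1 uM final.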
FLuc inh-1: inhibitors of firefly (Photinus pyralis) luciferase | P08659 | purified P. pyralis luciferase, luminescence, biochemical | Potency, µM (doses to about 115 µM), actives largely listed as inhibitors | 76,000 compounds, 2.5% hits | AID 1347043; also: potency is read from the fitted curve at half-maximal effect; % is scaled to controls: 0 for no effect and ±100 for the full control effect; nearly all actives have a fitted effect of over 65% in size
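Cell-free enzyme assay, 10nM P. pyralis luciferase, luciferin and ATP each at 10uM. Inhibition profiled over a 6-point titration, read as luminescence.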
FLuc SDR -ATP: stabilizes firefly luciferase without ATP | shares compounds with FLuc inh-1 | Purified FLuc-C-HiBiT, Nano-Glo HiBiT luminescence, no ATP | Potency, µM (top dose mostly 32.7 µM), without a hit: at the highest dose activation (signal gain), most hits filed as activators | 1,300 compounds, 7.8% hits | AID 1963318; also: potency is read from the fitted curve at half-maximal effect; nearly all actives have a fitted effect of over 55% in size
FLuc SDR ATP: binders stabilizing firefly luciferase, plus ATP. 1,300 compounds, 8.7% hits. AID 1963319. shares compounds with FLuc inh-1. Potency, µM (titrated, usually from 32.7 µM), without a hit: at the top dose activation (gain of signal), actives largely listed as activators. purified FLuc-C-HiBiT + ATP, HiBiT complementation luminescence;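 also: signal reports ligand binding via conformational change of the enzyme rather than luciferase catalysis; potency is read from the fitted curve at half-maximal effect; % of control where 0% means no effect; nearly all actives have a fitted effect of over 55% in size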
FLuc inh-2: firefly luciferase enzyme inhibition | shares compounds with FLuc inh-1 | purified FLuc-C-HiBiT enzyme, luciferin luminescence | Potency, µM (doses to about 32.7 µM), for the others: top-dose activity change, negative = inhibition, usual class: inhibitors | 1,300 compounds, 42% hits | AID 1963320; also: potency is read from the fitted curve at half-maximal effect; % is scaled to controls: 0 for no effect and ±100 for the full control effect; nearly all actives have a fitted effect of over 70% in size
Active calls of the source: *; i = inactive; ? = inconclusive; . = no result given; [ ] = dose if it differs, or a comment. Most compounds without a hit are left out; they make up all but 7.3% or so of the library. Unless noted, calls follow the shape of the dose curve; as a rule, active = well fitted curve in the direction sought with a large enough effect; inconclusive = small, poorly fitted or top-dose-only effect, or another doubt; inactive = no such curve, though single readings can be large; an effect the other way counts as inactive or inconclusive.

SMILES	3T3 cytotox	SNCA viab count	SNCA expr inhib	HEK293 tox	IP6K1 inh	FLuc inh-1	FLuc SDR -ATP	FLuc SDR ATP	FLuc inh-2
COC(=O)C1=C(C)N=C2SC=C(CC(=O)Nc3ccc(OC)cc3)N2C1c1cccc(OC)c1 (centres undefined)	?	1%	16%	?	21	i	.	.	.
C=CCn1cc2c3c(cccc31)[C@H](CC(C)C)N[C@H](C(=O)NCc1ccc(OC)cc1)C2	-11%[174 µM]	-7%[87.6 µM]	-2%[87.6 µM]	-1%[172 µM]	-1	i	.	.	.
O=C(N[C@H](Cc1ccccc1)C1CC(O)C1)c1cnn(Cc2ccccc2)c1 (some centres undefined)	0%	4%	32%	2%	-9	i	.	.	.
COC(=O)c1cccc(CNCC2=CC(C)(C)COc3ccc(OC)cc32)c1	?	.	.	?	-4	.	.	.	.
CCC[C@H](C)Oc1nc(N)c2[nH]c(=O)n(CCCCCN3CCCCC3)c2n1	.	.	.	.	.	.	13%	9%	-3%
Cc1ccc(NC(=O)C2Cn3cccc3C(=O)N2C)cc1 (centres undefined)	0%	-15%	-20%	i	-2	i	.	.	.
CCCCOc1ccc(C(=O)Nc2ccc(-c3nc4ccccc4s3)cc2C)cc1	.	-9%	59%	.	-2	.	18%	10%	0%
COc1cccc(Nc2cc3c(cn2)CN(C(C)=O)CCN3)c1	?	-14%[87.6 µM]	?	?	24	1.8µM*	?	?	9µM*
N#Cc1ccc(C(=O)N2CCC3(CC2)NC(=O)N(Cc2cccc(Cl)c2)C3=O)cc1	?	0%	2%	?	-10	i	.	.	.
CN(C)C(=O)c1cccn2nccc12	-5%[174 µM]	2%[87.6 µM]	-13%[87.6 µM]	i	8	i	.	.	.
COc1ccccc1CNC(=O)C[C@@H]1[C@H](O)CCC2[C@](C)(CO)[C@H](OC(=O)NC(C)C)CC[C@]21C (some centres undefined)	-29%	6%	31%	4%	-5	i	.	.	.
Cc1ccc(NC(=O)c2ccc3snnc3c2)cc1C	.	-4%	114%	.	6	.	18%	?	?
O=C(NC1CCCc2c1[nH]c1ccc(F)cc21)c1ccncc1 (centres undefined)	?	-4%	11%	?	14	i	.	.	.
CCn1cc(-c2ccc(Cl)cc2)cc1C(=O)O	-21%	-4%	27%	-9%	-1	?	13%	11%	-10%
CCCCCC(=O)N[C@H]1C[C@@H](Cc2cc(COC(=O)CCCCC)on2)C1(C)C	-23%[174 µM]	-3%[87.6 µM]	12%[87.6 µM]	?	0	i	.	.	.
C[S+](=O)([O-])CCn1ncc2cc(OCc3cccc(-c4cccc(F)c4)c3)ccc21	?	-20%[87.6 µM]	8%[87.6 µM]	?	20	?	.	.	.
CC(=O)N1CCNc2cc(-c3cccc(N4CCOCC4)c3)ncc2C1	.	.	.	.	.	.	24%[49.3 µM]	17%[49.3 µM]	?
Cc1ccc(-c2cc3c(=O)n(CCNC(=O)c4ccc(C)s4)ccn3n2)c(C)c1	?	5%	39%	?	-6	4.5µM*	27%	?	7µM*
O=C(NCc1cccnc1)c1nc2cccnc2n(C2CC2)c1=O	-8%[138 µM]	3%[87.6 µM]	-1%[87.6 µM]	1%[172 µM]	8	.	.	.	.
c1ccc(COc2ccc(CN3CCSCC3)cc2)nc1	i	-1%	-22%	?	-3	10µM*	21%	15%	?
Cc1cccc(NC(=O)c2ccc(CN3C(=O)NC4(CCOCC4)C3=O)cc2)c1	-4%	-1%	-6%	?	18	?	.	.	.
Cc1ccc(NC(=O)N2CCC(CCNC(=O)C3CC3)CC2)cc1	-19%	5%	-31%	?	-10	10µM*	?	?	?
O=C(NC1CCN(c2nccc(Nc3ccccc3Cl)n2)CC1)c1cccc(Cl)c1	?	-2%	?	?	0	.	.	.	.
CCCc1nn2cc(-c3ccc(C)c(C)c3)nc2s1	.	-3%	-79%	.	20	.	?	?	0.62µM*
CC1(c2ccccc2)N(Cc2ccccc2F)C(=O)OC12CCN(Cc1cccnc1)CC2 (centres undefined)	?	-4%	11%	?	-17	i	.	.	.
SMILES	3T3 cytotox	SNCA viab count	SNCA expr inhib	HEK293 tox	IP6K1 inh	FLuc inh-1	FLuc SDR -ATP	FLuc SDR ATP	FLuc inh-2
COCc1nc2nc(-c3ccccc3)c(-c3ccc(N4CCN(C)CC4)nc3)cc2n1C	?	1%[87.6 µM]	-6%[87.6 µM]	?	3	?	.	.	.
Cc1c(-c2ccccc2F)[nH]c2ccc(CNC(=O)C3C=CCN3)cc12 (centres undefined)	?	5%	40%	?	-17	10µM*	19%	13%	?
Cc1cc(CNC(=O)C2(C(N)=O)CC2)c2[nH]c(-c3ccccc3)c(C)c2c1	?	-22%	?	22µM*	23	13µM*	26%	?	11µM*
COCCN1CCNc2cc(Nc3cccc(OC)c3)ncc2C1	?	-18%[87.6 µM]	79%[87.6 µM]	?	-12	7.1µM*	20%[49.3 µM]	14%[49.3 µM]	?
Cc1[nH]nc2c1C(c1ccc(Cl)cc1)C(C#N)=C(N)O2 (centres undefined)	-22%	1%	9%	?	-17	i	11%	8%	-9%
Cc1ccc(-n2ncc3c(N4CCC(Cc5ccccc5)CC4)ncnc32)cc1C	.	6%	-16%	.	6	.	13%	9%	-1%
CC(C)CCN1CCc2c(sc3ncnc(N4CCN(C)CC4)c23)C1	-30%	0%	6%	?	-7	i	.	.	.
C[S+](=O)([O-])CCn1ncc2cc(OCc3cccc(-c4ccc(F)cc4)c3)ccc21	?	-21%[87.6 µM]	-6%[87.6 µM]	?	-3	10µM*	13%[49.3 µM]	12%[49.3 µM]	?
CC(C)c1ccc(NC(=O)C2CCN(C(=O)c3ncn4c3COC(c3ccccc3)C4)CC2)cc1 (centres undefined)	i	2%	24%	6%	8	2.5µM*	13%	?	3.5µM*
